Test results: PubChem BioAssay AID1362 (SRMLSC, 2008)
Among all 190,000 compounds or so, about 4,000 (2.1%) were called active. Cut-off read from the data, not from the text of the source: active = inhibition above about 58%; inactive = the rest, inconclusive results apart; tested in S. cerevisiae. What follows is part of a selection rich in actives, with near analogues and random picks from the rest.

Assay: growth inhibition of WT strain, primary screen, mitochondrial fusion inhibitor project, WT and mutant strains, chemical genetic (AID 1362)
Conditions: mitochondrial fusion phenotypic screen, at 10 µM
[1] = WT strain, growth inhibition, stronger effect = higher value

Structure (SMILES)	inhibition [1]	inhibition (mutant strain inhibition)
COc1ccc(OC)c(NC(=O)CN2CCN(C(=O)c3ccco3)CC2)c1	-14.9% (inactive)	-24.9%
CSc1ccc(C(=O)C2CCCN(C(=O)c3ccc(C)nc3)C2)cc1 (configuration not stated)	0.28% (inactive)	-10.8%
O=C(Nc1ccc2cn[nH]c2c1)c1ccc(S(=O)(=O)N2CCOCC2)cc1	2.7% (inactive)	11.1%
COc1ccccc1CNC(=O)C1Cc2ccccc2C(=O)O1 (configuration not stated)	-29.6% (inactive)	-2%
CCS(=O)(=O)Nc1cccc(-c2cc(-c3ccccc3)c3cc(C)ccc3n2)c1	69.3% (active)	-17.6%
c1ccc(-c2cc3c(NCC4COc5ccccc5O4)ncnc3s2)cc1 (configuration not stated)	82% (active)	45.9%
Cc1ccc(OCC(=O)N/N=C/c2ccncc2)cc1	-0.91% (inactive)	-0.34%
COC(=O)Cc1nc2ccccc2[nH]1	16.6% (inactive)	14%
Oc1cccc(C2c3[nH]c4ccccc4c3CCN2Cc2cnn(-c3ccccc3)c2)c1 (configuration not stated)	59.9% (active)	-4%
O=C1c2ccccc2NC(c2ccccc2O)N1NS(=O)(=O)c1ccccc1 (configuration not stated)	-6.26% (inactive)	-11.6%
CC(=O)Nc1ccc(NC(=S)NC(=O)/C=C/c2ccccc2)cc1	-1.35% (inactive)	-0.82%
CCC(=O)c1ccc(OCC(O)Cn2nc(C)c(C(C)=O)c2C)cc1 (configuration not stated)	-6.24% (inactive)	-0.7%
O=C(Nc1nnc(C2COc3ccccc3O2)o1)c1ccc(F)cc1 (configuration not stated)	62.7% (active)	52.9%
COc1cc(/C=C/C(=O)OCC(=O)NC(=O)NCc2ccccc2)ccc1OCC#N	6.54% (inactive)	3.13%
O=C(O)c1cccc(NC(=S)N/N=C/c2c[nH]c3ccccc23)c1	-10.2% (inactive)	4.36%
COc1ccc2occ(C(=O)c3ccc(N=C(C)N(C)C)cc3)c2c1	6.86% (inactive)	8.79%
Cc1ccc(-c2nnn(CC(=O)N(Cc3ccco3)C(C(=O)NC(C)(C)C)c3ccncc3)n2)o1 (configuration not stated)	-1.04% (inactive)	-4.44%
Cn1c(SCC(=O)Nc2ccc(Br)cc2F)nnc1-c1ccco1	-5.72% (inactive)	-9.59%
Cc1ccc(Sc2cc(N3CCOCC3)nc(-c3ccccc3)n2)cc1	-0.33% (inactive)	3.68%
Cc1cc2ncn(CCCCOc3ccccc3)c2cc1C	62.5% (active)	44.6%
Cc1cc(-c2csc(N)n2)c(C)n1Cc1ccccc1	12% (inactive)	5.79%
